Unmarked numbers belong to inactive results. Results filed as inconclusive are left out. Activity calls are given as the source filed them. Unless noted, the call rests on the fitted dose curve; in most records, active means well fitted curve in the direction sought with a large enough effect in the repeat runs; inconclusive means weak or mixed curves; inactive means no such curve, though single readings can be large; an effect the other way counts as inactive or inconclusive.

A short description of assay [1]: qHTS assay to identify small molecule antagonists of the estrogen receptor alpha (ER-alpha) signaling pathway using the BG1 cell line in the presence of 0.1 nM 17-beta-estradiol - cell viability counter screen (AID 1259241). Further: nearly all actives have a fitted effect of over 40% in size. Further: potency means the concentration at half of the fitted maximal effect. An outline of the steps: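 Measures cytotoxicity alongside the ER-alpha antagonist readout: VM7Luc4E2 cells, charcoal-stripped serum, 0.1 nM 17beta-estradiol final, 22 hr compound incubation at 37C, CellTiter-Fluor fluorescence.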

Assay [2] in a line: qHTS assay to identify small molecule antagonists of the androgen receptor (AR) signaling pathway using the MDA cell line in the presence of 0.5 nM R1881 - cell viability counter screen (AID 1259242). Further: nearly all actives have a fitted effect of over 45% in size. Further: potency means the concentration at half of the fitted maximal effect. An outline of the steps:
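Steps: plate MDA-kb2 cells, rest 5 hr at 37C without CO2; pin in compounds in DMSO; add R1881 to 0.5 nM final; incubate 16 hr; add CellTiter-Fluor, 30 min; read fluorescence.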
On the technique in general: qHTS replaces the single test concentration by a dilution series.

The target in assay [3] is Androgen receptor (Homo sapiens) (UniProt P10275). The experiment in a line: qHTS assay to identify small molecule antagonists of the androgen receptor (AR) signaling pathway using the MDA cell line in the presence of 0.5 nM R1881 (AID 1259243). Further: nearly all actives have a fitted effect of over 50% in size. An outline of the steps:
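Stably transfected MDA-kb2 cells express luciferase from an MMTV promoter bearing both AR and GR response elements. Compounds plus 0.5 nM R1881 (final) were incubated 16 hr at 37C without CO2, then luminescence measured.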

Assay [4] deals with Estrogen receptor (Homo sapiens) (UniProt P03372). The experiment in a line: qHTS assay to identify small molecule antagonists of the estrogen receptor alpha (ER-alpha) signaling pathway using the BG1 cell line in the presence of 0.1 nM 17-beta-estradiol (AID 1259244). Further: nearly all actives have a fitted effect of over 50% in size. An outline of the steps: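 Antagonist mode: compounds in DMSO are pinned onto VM7Luc4E2 reporter cells, 0.1 nM final 17beta-estradiol is added, and after 22 h at 37C luciferase luminescence is measured with ONE-Glo.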

Assay [5] in a line: qHTS assay to identify small molecule antagonists of the sonic hedgehog signaling (Shh) pathway (AID 1259369; calls by dose curve; further: nearly all actives have a fitted effect of over 45% in size; further: potency means the concentration at half of the fitted maximal effect). An outline of the steps: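 Cells are plated and held 4hr at 37 C, compounds (DMSO) are pinned in, conditioned medium is added to stimulate the pathway, and after 24hr luciferase reagent is added for 30min before luminescence is read.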
In assay [6] the target is Estrogen receptor beta (Homo sapiens) (UniProt Q92731). The assay can be described thus: qHTS assay to identify small molecule antagonists of the estrogen receptor beta (ER-beta) signaling pathway (AID 1259378; active means well fitted inhibition curve with a large enough effect in the signal ratio in the repeat runs, not every such curve was filed as active; the % refers to the signal ratio). The gist of the method: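 Antagonist mode: compounds added to beta-lactamase reporter HEK293T ER-beta-UAS cells stimulated with E2 (1nM final), 16 hr at 37C. LiveBLAzer B/G FRET substrate, 2 hours room temperature, fluorescence read-out.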

Assay [7] in a line: qHTS assay to identify small molecule agonists of the androgen receptor (AR) signaling pathway in the presence of an antagonist - cell viability counter screen (AID 1259379). Further: nearly all actives have a fitted effect of over 25% in size. Further: potency means the concentration at half of the fitted maximal effect. The gist of the method:
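Cytotoxicity is assessed by CellTiter-Fluor in MDA-kb2 cells carrying an MMTV-driven luciferase reporter. Cells receive 3.0uM nilutamide plus compounds at 15 concentrations and incubate 16 hr at 37C without CO2 before fluorescence reading.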

Assay [8] can be described thus: qHTS assay to identify small molecule agonists of the estrogen receptor beta (ER-beta) signaling pathway - cell viability counter screen (AID 1259380). Further: nearly all actives have a fitted effect of over 30% in size. The gist of the method: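 Cytotoxicity is measured in parallel with the reporter screen: after 16 hr compound exposure at 37C and a 2 hr LiveBLAzer step, CellTiter-Glo is added to the same ER-beta-UAS-bla HEK293T wells and luminescence read after 30 min.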

The target of assay [9] is Androgen receptor (Homo sapiens) (UniProt P10275). The experiment in a line: qHTS assay to identify small molecule agonists of the androgen receptor (AR) signaling pathway in the presence of an antagonist (AID 1259381; calls by dose curve; further: nearly all actives have a fitted effect of over 15% in size). An outline of the steps:
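Agonist-mode confirmation screen: human MDA-kb2 cells stably expressing luciferase under an MMTV promoter bearing AR and GR response elements, co-treated with 3.0uM nilutamide (final). Luminescence measured after 16hr compound incubation.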

Assay [10] can be described thus: qHTS assay to identify small molecule antagonists of the estrogen receptor beta (ER-beta) signaling pathway - cell viability counter screen (AID 1259382).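 Further: HEK293T cells carrying ER-beta-UAS-bla reporter stimulated with estradiol; series mostly up to about 92 µM; nearly all actives have a fitted effect of over 55% in size.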 The gist of the method:
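Cytotoxicity counter screen multiplexed with the beta-lactamase antagonist assay: GripTite HEK293T ER-beta-bla cells were treated 16 hr with test chemicals in the presence of 1nM 17-beta-estradiol, and viability was measured by CellTiter-Glo.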

Assay [11] addresses Estrogen receptor (Homo sapiens) (UniProt P03372). The assay can be described thus: qHTS assay to identify small molecule agonists of the estrogen receptor alpha (ER-alpha) signaling pathway in the presence of an antagonist (AID 1259383; calls by dose curve; further: top concentration of the series differs between compounds; nearly all actives have a fitted effect of over 15% in size). The gist of the method:
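Agonist-mode confirmation in the presence of the ER antagonist ICI-182,780 at 10.0nM final. Breast-derived VM7Luc4E2 reporter cells were exposed to compounds for 22hr, and ERE-driven luciferase was quantified by luminescence.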

Assay [12] is described as follows: qHTS assay to identify small molecule agonists or antagonists of the thyroid stimulating hormone receptor (TSHR) signaling pathway - wild type cell line counter screen (AID 1259384; calls by dose curve). The gist of the method:
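Counter screen in untransfected Hek293: compounds (15-point titration, triplicate) plus phosphodiesterase inhibitor Ro20-1724 added after 18 h plating; 30 min RT. Intracellular cAMP via competitive d2/cryptate immunoassay, 1 h incubation.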

Assay [13] addresses Thyrotropin receptor (Homo sapiens) (UniProt P16473). The experiment in a line: qHTS assay to identify small molecule antagonists of the thyroid stimulating hormone receptor (TSHR) signaling pathway (AID 1259385; calls by dose curve; further: nearly all actives have a fitted effect of over 20% in size). An outline of the steps:
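Antagonist mode: compound-treated TSHR-expressing HEK293 cells were stimulated with 1.5 ng/mL TSH (final) in presence of Ro20-1724 for 30 min at RT. HTRF cAMP detection after 1 h; each compound tested at 15 concentrations, triplicate.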

Assay [14] in a line: qHTS assay to identify small molecule phospholipidosis (PLD) inducers (AID 1259344; active means well fitted curve in the direction sought with a large enough effect; an effect the other way counts as inactive or inconclusive). The gist of the method:
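Accumulated phospholipid, stained red by LipidTOX during 24 h compound treatment of HepG2 cells at 37 C, is quantified from images as pit number and intensity, normalised per cell using Hoechst-stained nuclei.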

Assay [15] can be described thus: qHTS assay to identify small molecule HDAC inhibitors (AID 1259364).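 Further: wild-type HCT-116 cells with endogenous class I/II HDAC activity; top concentration of the series differs between compounds; nearly all actives have a fitted effect of over 45% in size.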 An outline of the steps: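 Cells (HCT-116, wild type) are seeded at 1,500 per well, incubated overnight, treated with compound in DMSO for 2 hr, then developed with HDAC-Glo I/II reagent for 30 min at room temperature.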
Assay [16] is described as follows: qHTS assay to identify small molecule HDAC inhibitors - cell viability counter screen (AID 1259365). Further: series mostly up to about 92 µM; nearly all actives have a fitted effect of over 50% in size. The gist of the method:
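Following a 2hr exposure of overnight-plated wild-type HCT-116 cells to DMSO-delivered compounds, CellTiter-Glo was added and luminescence recorded after 30min at room temperature.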

Assay [17] in a line: qHTS assay to identify small molecule agonists of the sonic hedgehog signaling (Shh) pathway - cell viability counter screen (AID 1259366). Further: nearly all actives have a fitted effect of over 50% in size. Further: potency means the concentration at half of the fitted maximal effect. The gist of the method:
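After a 4hr attachment at 37C, NIH/3T3 cells bearing an integrated Gli1-driven luciferase reporter were dosed with compounds. Treatment lasted 24hr, with the final hour including CellTiter-Fluor for a fluorescence viability measurement.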

Assay [18] is described as follows: qHTS assay to identify small molecule antagonists of the sonic hedgehog signaling (Shh) pathway - cell viability counter screen (AID 1259367). Further: nearly all actives have a fitted effect of over 55% in size. Further: potency means the concentration at half of the fitted maximal effect. The gist of the method: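 CellTiter-Fluor signal in conditioned medium-stimulated 3T3 Gli1-Luc cells, 23 hr compound exposure, 37C.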
Assay [19] is described as follows: qHTS assay to identify small molecule agonists of the sonic hedgehog signaling (Shh) pathway (AID 1259368; calls by dose curve;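 further: NIH/3T3-derived 3T3Gli1-Luc cells carrying a stable Gli1-driven firefly luciferase reporter; series mostly up to about 92 µM; nearly all actives have a fitted effect of over 15% in size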). The gist of the method: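 Cells of a mouse NIH/3T3 clone stably expressing luciferase under the Gli1 transcriptional response element are exposed to test chemicals for 24 hr at 37 C. Pathway activation is detected as a rise in luminescence.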
For assay [20], the target named is Estrogen receptor beta (Homo sapiens) (UniProt Q92731). The assay can be described thus: qHTS assay to identify small molecule agonists of the estrogen receptor beta (ER-beta) signaling pathway (AID 1259377; active means well fitted activation curve with a large enough effect in the signal ratio in the repeat runs, not every such curve was filed as active; the % refers to the signal ratio). The gist of the method:
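In HEK293T cells bearing a UAS-beta-lactamase reporter under ER-beta control, DMSO-delivered compounds were incubated for 16 hr at 37C. Activity was detected as fluorescence 2 hours after LiveBLAzer B/G FRET substrate addition.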

Estrogen receptor (Homo sapiens), sequence (P03372 whole entry, looked up): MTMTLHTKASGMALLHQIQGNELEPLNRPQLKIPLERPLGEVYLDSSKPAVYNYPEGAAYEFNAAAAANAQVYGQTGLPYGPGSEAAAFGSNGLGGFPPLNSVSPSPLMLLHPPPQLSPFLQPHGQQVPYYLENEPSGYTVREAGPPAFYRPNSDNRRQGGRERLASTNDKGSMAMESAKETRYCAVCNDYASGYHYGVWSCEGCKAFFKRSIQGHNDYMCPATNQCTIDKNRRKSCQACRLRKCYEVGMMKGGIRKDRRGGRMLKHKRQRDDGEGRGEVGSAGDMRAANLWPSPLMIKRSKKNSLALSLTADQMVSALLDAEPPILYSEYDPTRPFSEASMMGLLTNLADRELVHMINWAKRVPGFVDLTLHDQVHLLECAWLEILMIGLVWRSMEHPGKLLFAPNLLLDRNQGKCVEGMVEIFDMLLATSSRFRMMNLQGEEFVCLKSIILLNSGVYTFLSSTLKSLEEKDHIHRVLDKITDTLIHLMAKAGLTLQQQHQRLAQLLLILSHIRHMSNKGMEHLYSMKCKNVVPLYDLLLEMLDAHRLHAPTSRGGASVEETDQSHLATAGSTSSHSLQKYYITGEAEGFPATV
Thyrotropin receptor (Homo sapiens), sequence (P16473 whole entry, looked up): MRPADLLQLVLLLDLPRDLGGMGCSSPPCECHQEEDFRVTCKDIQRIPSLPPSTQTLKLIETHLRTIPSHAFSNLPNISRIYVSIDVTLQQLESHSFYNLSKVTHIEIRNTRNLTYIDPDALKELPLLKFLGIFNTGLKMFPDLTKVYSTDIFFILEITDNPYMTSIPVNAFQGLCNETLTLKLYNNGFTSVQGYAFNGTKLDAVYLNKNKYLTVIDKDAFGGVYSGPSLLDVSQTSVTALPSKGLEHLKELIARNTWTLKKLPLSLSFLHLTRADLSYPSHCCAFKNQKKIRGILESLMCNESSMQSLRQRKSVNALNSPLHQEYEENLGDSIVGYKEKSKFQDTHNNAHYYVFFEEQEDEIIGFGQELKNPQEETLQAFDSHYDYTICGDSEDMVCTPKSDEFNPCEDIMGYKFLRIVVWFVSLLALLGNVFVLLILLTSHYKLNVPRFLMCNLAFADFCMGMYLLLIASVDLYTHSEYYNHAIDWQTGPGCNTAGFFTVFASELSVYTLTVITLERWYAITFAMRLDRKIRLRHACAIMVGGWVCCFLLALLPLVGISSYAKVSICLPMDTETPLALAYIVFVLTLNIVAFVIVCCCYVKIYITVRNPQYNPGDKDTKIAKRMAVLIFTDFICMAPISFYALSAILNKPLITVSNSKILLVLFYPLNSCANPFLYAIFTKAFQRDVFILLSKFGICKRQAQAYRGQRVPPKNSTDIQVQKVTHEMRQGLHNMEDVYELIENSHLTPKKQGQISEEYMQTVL
Androgen receptor (Homo sapiens), sequence (P10275 whole entry, looked up): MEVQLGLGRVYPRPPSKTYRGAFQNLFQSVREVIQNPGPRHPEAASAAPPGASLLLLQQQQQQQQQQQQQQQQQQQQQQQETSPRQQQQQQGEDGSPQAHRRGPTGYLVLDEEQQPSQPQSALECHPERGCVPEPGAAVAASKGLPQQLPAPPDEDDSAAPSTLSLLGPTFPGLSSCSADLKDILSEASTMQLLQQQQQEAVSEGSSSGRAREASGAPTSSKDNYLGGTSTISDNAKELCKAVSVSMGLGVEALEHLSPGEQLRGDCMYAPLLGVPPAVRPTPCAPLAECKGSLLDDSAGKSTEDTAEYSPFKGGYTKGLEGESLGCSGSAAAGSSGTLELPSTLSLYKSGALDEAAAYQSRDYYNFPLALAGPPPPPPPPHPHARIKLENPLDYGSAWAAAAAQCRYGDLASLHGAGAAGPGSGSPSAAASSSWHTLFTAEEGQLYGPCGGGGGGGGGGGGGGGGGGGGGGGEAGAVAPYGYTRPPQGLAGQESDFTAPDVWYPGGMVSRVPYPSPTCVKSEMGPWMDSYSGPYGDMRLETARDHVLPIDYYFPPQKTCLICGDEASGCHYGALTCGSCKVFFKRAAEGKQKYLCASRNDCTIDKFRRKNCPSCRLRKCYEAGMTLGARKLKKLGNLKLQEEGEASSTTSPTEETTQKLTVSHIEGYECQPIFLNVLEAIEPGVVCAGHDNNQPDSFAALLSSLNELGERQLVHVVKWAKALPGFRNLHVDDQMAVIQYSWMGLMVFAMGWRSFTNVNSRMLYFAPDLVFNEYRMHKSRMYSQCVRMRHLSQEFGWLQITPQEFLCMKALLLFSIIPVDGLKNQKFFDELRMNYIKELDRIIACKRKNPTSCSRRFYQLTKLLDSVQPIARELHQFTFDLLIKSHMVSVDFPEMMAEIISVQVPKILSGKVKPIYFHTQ
Estrogen receptor beta (Homo sapiens), sequence (Q92731 whole entry, looked up): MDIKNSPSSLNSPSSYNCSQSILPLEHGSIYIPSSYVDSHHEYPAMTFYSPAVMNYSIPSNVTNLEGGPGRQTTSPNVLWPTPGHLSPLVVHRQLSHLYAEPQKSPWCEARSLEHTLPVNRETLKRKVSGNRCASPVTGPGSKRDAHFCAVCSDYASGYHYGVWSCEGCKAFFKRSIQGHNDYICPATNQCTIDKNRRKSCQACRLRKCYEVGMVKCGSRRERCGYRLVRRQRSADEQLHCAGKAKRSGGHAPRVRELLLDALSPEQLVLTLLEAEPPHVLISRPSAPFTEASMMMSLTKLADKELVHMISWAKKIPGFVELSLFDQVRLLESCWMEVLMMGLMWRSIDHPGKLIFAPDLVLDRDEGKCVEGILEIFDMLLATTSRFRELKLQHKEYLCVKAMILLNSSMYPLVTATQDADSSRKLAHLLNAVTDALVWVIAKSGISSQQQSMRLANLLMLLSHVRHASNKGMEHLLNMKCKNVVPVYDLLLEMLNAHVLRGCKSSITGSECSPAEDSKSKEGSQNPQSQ

As to `C=C(C)C(=O)OCCOc1ccccc1`, the Potency entry in [1], in assay [2], in [3], in assay [4], in assay [6] and in assay [7] was “inactive” each time. The Potency result in assay [8], in [9], in [10], in [11], in [12] and in assay [13] was “inactive” each time. Besides, the Potency in [5] is 43.3 µM (active).
In the case of `O=C(O)Cn1c(C(=O)Nc2nc(-c3ccccc3Cl)cs2)cc2ccccc21`, the Potency result in assay [1], in assay [2], in assay [4], in [14], in [15] and in assay [17] was “inactive” throughout. For the same compound, the Potency entry in assay [18], in assay [5], in [7], in assay [10], in [11] and in [12] was “inactive” throughout. For the same compound, in assay [13], the Potency result is “inactive”. For the same compound, the compound was classed as inactive in assay [16] and in assay [19].
In the case of `Cc1ccc(C(=O)C(C)CN2CCCCC2)cc1` (stereo not given), the Potency entry in assay [1], in [2], in [4], in assay [14], in [15] and in [17] was “inactive” throughout. Besides, the Potency entry in assay [18], in [5], in assay [6], in assay [7], in [8] and in assay [10] was “inactive” each time. In addition, the Potency result in assay [12] and in assay [13] was “inactive” each time. Besides, the outcome in assay [16] and in assay [19] was inactive.
On to `CC(=O)O[C@H]1C[C@@H]2CC[C@@H]3[C@H](CC[C@@]4(C)[C@H]3C[C@H]([N+]3(C)CCCCC3)[C@@H]4OC(C)=O)[C@@]2(C)C[C@@H]1N1CCCCC1`, for which the Potency result in assay [1], in assay [2], in assay [4], in assay [14], in [15] and in [17] was “inactive” throughout. The Potency entry in assay [18], in assay [5], in [7], in assay [8], in assay [10] and in [13] was “inactive” each time. In addition, the call in [16] and in [19] was inactive.
`COCCOCCOCCOCCOC`: the Potency entry in assay [1], in [2], in [3], in assay [4], in assay [15] and in [17] was “inactive” in each case. Besides, the Potency result in [18], in [5], in [6], in [7], in [9] and in assay [11] was “inactive” each time. The Potency result in assay [12] and in assay [13] was “inactive” each time. Further, the compound was called inactive in assay [16] and in assay [19].
Turning to `Cc1cc(C)c(S(=O)(=O)O)cc1N=Nc1cc(S(=O)(=O)O)c2ccccc2c1O`, the Potency in [1] is 54.5 µM (active); in [2] it was 61.1 µM (active); in [17], 27.3 µM (active); in assay [18], 30.6 µM (active); in [7] it was 27.3 µM (active). The Potency result in assay [3], in [15], in [5], in assay [20], in assay [6] and in assay [8] was “inactive” each time. Besides, the Potency entry in assay [9], in assay [10], in [12] and in assay [13] was “inactive” throughout. In addition, the call in [16] and in [19] was inactive.
In the case of `COc1ccc(C(C)=O)cc1`, the Potency entry in assay [1], in assay [2], in assay [3], in assay [4], in [15] and in assay [17] was “inactive” in each case. The Potency result in assay [18], in assay [5], in assay [6], in assay [7], in assay [9] and in assay [10] was “inactive” throughout. Further, in assay [11], the Potency entry was “inactive”. Besides, the compound was classed as inactive in [16] and in assay [19].
Turning to `CCCCOc1cc(C(=O)OCCN(CC)CC)ccc1N`, the Potency entry in assay [1], in assay [2], in assay [4], in [14], in assay [15] and in [17] was “inactive” in each case. For the same compound, the Potency entry in assay [18], in assay [5], in assay [6], in assay [7], in assay [8] and in assay [10] was “inactive” throughout. Besides, the Potency entry in [11] is “inactive”. The compound was called inactive in assay [19].

The record behind these values is PubChem BioAssay (Tox21).
